# Test results from PubChem BioAssay.
# Calls of active or inactive are those of the source.
# Legend:
# [1] = E. coli DRC41 culture turbidity changes, primary screen, E. coli filamentation inducer project, strain DRC41, OD650, 48 h (AID 1152);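 note: E. coli MC1000 strain DRC41 lacking acrAB efflux pump and sulA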; conditions: E. coli DRC41 (acrAB sulA), higher = more signal, called active from +8 up or from −8 down
# [2] = small-molecule binders of probe aLefty1, primary screen, biochemical, small-molecule microarray, 635/667 nm fluorescence (AID 1153); conditions: higher = more signal;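 note: score merges spot fluorescence with signal-to-noise ratio from the scanned slide images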
# [3] = PSAC antagonists in infected red cells, primary screen, cell-based, P. falciparum Indochina, OD700, 1 h (AID 1154); conditions: P. falciparum Indochina infected RBC osmotic lysis, higher = more signal, called active from +8 up or from −8 down
# [4] = PSAC antagonists in infected red cells, primary screen, cell-based, P. falciparum Indochina, OD700, 2 h (AID 1155);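 note: lysis reports solute entry through the parasite surface anion channel PSAC; channel blockers reduce lysis of infected cells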; conditions: P. falciparum Indochina infected erythrocytes, osmotic lysis OD700; higher = more signal, called active from +8 up or from −8 down
# [5] = osmotic lysis modulators in infected erythrocytes, primary screen, PSAC antagonist project, cell-based, P. falciparum Indochina, OD700, 3 h (AID 1156); conditions: higher = more signal, called active from +8 up or from −8 down
# [6] = PSAC antagonists in infected red cells, primary screen, cell-based, P. falciparum Indochina, OD700, 18 h (AID 1157); conditions: P. falciparum Indochina infected erythrocytes, osmotic lysis OD700, 18 h; higher = more signal, called active from +8 up or from −8 down
# [7] = modulators of S6 phosphorylation in cells, primary screen, cell-based, A549, cytoblot, luminescence, serum-stimulated (AID 1158); conditions: A549 phospho-S6 cytoblot, 5 h, higher = more signal;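 note: serum-stimulated A549 lung adenocarcinoma cells; signal is phosphorylated S6 detected by cytoblot immunostaining with HRP secondary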
# [8] = target: NADPH oxidase 2 (Homo sapiens) (UniProt P04839); assay: NOX2-dependent H2O2 signal modulators, primary screen, NOX inhibitor project, cell-based, HEK293-NOX2, PMA-stimulated, Amplex Red fluorescence (AID 1159); conditions: 45 min, higher = more signal, called active from +8 up or from −8 down; note: test concentration not given here
# [9] = target: NADPH oxidase 4 (Homo sapiens) (UniProt Q9NPH5); assay: NOX4-dependent H2O2 signal modulators, primary screen, NOX inhibitor project, cell-based, HEK293-NOX4, tetracycline-induced, Amplex Red fluorescence (AID 1160); conditions: 45 min, higher = more signal, called active from +8 up or from −8 down
# [10] = target: NADPH oxidase 5 (Homo sapiens) (UniProt Q96PH1); assay: NOX5-dependent H2O2 signal modulators, primary screen, NOX inhibitor project, cell-based, HEK293-NOX5, Amplex Red fluorescence (AID 1161); conditions: HEK293-NOX5, ionomycin, 45 min, higher = more signal
# Sequence of NADPH oxidase 5 (Homo sapiens) (Q96PH1 whole entry, looked up): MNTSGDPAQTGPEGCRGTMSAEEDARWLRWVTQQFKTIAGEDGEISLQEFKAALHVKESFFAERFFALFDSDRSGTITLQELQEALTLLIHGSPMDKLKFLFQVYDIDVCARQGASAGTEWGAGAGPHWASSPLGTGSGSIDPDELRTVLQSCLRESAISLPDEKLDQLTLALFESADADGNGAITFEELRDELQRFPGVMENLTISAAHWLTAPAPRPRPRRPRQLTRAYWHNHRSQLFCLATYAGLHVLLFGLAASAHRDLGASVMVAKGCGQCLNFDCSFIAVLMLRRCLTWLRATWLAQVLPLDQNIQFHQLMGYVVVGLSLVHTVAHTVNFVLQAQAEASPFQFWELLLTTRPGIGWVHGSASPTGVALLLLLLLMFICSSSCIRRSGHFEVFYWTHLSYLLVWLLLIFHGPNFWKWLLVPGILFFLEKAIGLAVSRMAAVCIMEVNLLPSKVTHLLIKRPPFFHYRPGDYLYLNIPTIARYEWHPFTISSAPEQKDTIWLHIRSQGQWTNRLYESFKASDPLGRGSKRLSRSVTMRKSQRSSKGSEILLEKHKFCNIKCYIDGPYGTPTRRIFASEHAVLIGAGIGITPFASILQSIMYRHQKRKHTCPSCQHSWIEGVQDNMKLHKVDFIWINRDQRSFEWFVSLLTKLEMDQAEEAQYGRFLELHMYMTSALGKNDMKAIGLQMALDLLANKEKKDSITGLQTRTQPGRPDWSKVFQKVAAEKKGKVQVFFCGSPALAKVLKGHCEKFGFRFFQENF
# Sequence of NADPH oxidase 2 (Homo sapiens) (P04839 whole entry, looked up): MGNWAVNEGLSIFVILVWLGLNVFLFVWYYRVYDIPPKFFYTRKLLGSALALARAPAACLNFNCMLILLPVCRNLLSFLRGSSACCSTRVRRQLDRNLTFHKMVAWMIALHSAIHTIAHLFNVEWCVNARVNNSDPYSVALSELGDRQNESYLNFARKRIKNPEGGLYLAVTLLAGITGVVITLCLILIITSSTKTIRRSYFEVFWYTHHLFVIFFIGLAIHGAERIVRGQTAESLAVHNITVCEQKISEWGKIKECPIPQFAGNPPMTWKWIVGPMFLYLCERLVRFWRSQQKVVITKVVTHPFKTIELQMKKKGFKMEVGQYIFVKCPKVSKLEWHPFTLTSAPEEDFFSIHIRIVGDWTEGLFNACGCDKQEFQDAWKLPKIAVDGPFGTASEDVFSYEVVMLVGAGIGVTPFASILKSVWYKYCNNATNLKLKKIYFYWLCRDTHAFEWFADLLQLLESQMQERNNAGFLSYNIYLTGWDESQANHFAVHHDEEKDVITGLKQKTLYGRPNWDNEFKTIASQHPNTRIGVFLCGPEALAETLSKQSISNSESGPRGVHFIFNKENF
# Sequence of NADPH oxidase 4 (Homo sapiens) (Q9NPH5 whole entry, looked up): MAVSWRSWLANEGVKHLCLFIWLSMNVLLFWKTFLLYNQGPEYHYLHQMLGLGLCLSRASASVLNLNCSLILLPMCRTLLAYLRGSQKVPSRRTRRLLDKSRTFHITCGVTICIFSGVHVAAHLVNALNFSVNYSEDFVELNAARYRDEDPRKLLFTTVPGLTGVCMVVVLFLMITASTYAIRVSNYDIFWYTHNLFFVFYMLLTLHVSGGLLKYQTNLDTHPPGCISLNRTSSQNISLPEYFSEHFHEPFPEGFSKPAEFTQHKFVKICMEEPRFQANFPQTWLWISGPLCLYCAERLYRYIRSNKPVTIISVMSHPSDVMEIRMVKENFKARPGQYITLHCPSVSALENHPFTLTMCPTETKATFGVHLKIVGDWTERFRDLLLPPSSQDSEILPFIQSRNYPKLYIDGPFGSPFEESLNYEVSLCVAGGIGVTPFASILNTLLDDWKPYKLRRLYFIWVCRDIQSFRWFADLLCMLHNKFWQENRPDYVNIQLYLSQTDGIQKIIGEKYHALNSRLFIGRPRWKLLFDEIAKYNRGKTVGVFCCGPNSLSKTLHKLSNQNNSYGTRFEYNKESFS
SMILES,z-score [1],composite z-score [2],z-score [3],z-score [4],z-score [5],z-score [6],z-score [7],z-score [8],z-score [9],z-score [10]
Cc1ccc(N2C(=O)c3ccccc3[C@@H](C(=O)NC(C)C)[C@@H]2c2ccc(CO)cc2)nc1,0.358 (inactive),-0.641,2.41 (inactive),0.474 (inactive),0.884 (inactive),0.596 (inactive),0.45,0.0802 (inactive),-1.16 (inactive),-2.61
O=C1O[C@@H](c2ccccc2)[C@@H](c2ccccc2)N2[C@@H](c3ccc(O)cc3)[C@]3(C(=O)Nc4ccccc43)[C@@H](C(=O)NC[C@H](O)c3ccccc3)[C@H]12,2.14 (inactive),-0.151,1.36 (inactive),-1.01 (inactive),-1.22 (inactive),-1.89 (inactive),1.09,0.0877 (inactive),-0.423 (inactive),1.42
Cc1ccc(S[C@]2(C(=O)NCC(F)(F)F)CC(=O)N(C3Cc4ccccc4C3)[C@@H]2c2ccc(CO)cc2I)cc1,1.1 (inactive),0.0013,6.63 (inactive),1.29 (inactive),0.577 (inactive),0.526 (inactive),-0.204,0.994 (inactive),-1.56 (inactive),1.06
CN(C)CCCN1C(=O)[C@@]2(c3ccc([N+](=O)[O-])cc3)CC(=O)N(C3CCCCC3)[C@@H]2c2ccc(CO)cc21,0.493 (inactive),0.412,-0.275 (inactive),-0.249 (inactive),-1.12 (inactive),-1.73 (inactive),0.759,-0.209 (inactive),0.632 (inactive),0.56
CC(=O)NCCCC[C@@H]1NC(=O)[C@@H]2C[C@H](C(=O)NCCCCCC[N+](C)(C)C)[C@H](c3cccc(OCCO)c3)N2C1=O,0.0924 (inactive),0.156,2.99 (inactive),0.591 (inactive),-0.956 (inactive),0.325 (inactive),-0.507,1.09 (inactive),0.91 (inactive),0.593
CCOC(=O)C=Cc1cccc(OC)c1O,-0.572 (inactive),-0.184,21.2 (active),2.21 (inactive),0.957 (inactive),-1.28 (inactive),1.73,-5.37 (inactive),-5.92 (inactive),-6.34
CC(C)(C)OC(=O)CC[C@]1(C(=O)NCC(O)CO)N=C(c2ccc(OCCCO)cc2)O[C@H]1c1ccccc1CN=[N+]=[N-] (stereo not given in full),-0.207 (inactive),0.975,17.2 (active),2.39 (inactive),0.471 (inactive),0.297 (inactive),-0.832,1.38 (inactive),1.57 (inactive),2.2
O=C(CS)NCCCCCCNC(=O)[C@H]1C[C@H]2C(=O)N3CCC[C@H]3C(=O)N2[C@H]1c1ccc(O)cc1,-0.827 (inactive),0.157,3.99 (inactive),0.776 (inactive),-1.85 (inactive),0.179 (inactive),-0.126,1.05 (inactive),0.241 (inactive),0.247
